According to PubChem BioAssay AID651871 (Sanford-Burnham Center for Chemical Genomics, 2012):
Several values for one entry are separate records, joined by “and”; a condition that tells them apart may be missing. Identical values can stand only once.

test system: HL-1; experiment: protection of cardiomyocytes from stress damage, SAR follow-up, cell-based, panel, H9c2 and HL-1, ATP luminescence, set 2 (AID 651871); settings: H9c2/HL-1 cardiomyocytes, 2-deoxyglucose stress, with 2-deoxyglucose, run 14, at 79 µM (top of the series);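 also: cells exposed to stressor for 2 h before ATP readout; reference of the scale not given here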

SMILES	activity (protection/inhibition)
COc1ccc2nc(-c3cc(OC)c(OC)c(OC)c3)cc(C(=O)NCC(=O)Nc3ccc(C(C)=O)cc3)c2c1	66%
CCOC(=O)c1cccc(NC(=O)CNC(=O)c2cc(-c3cc(OC)c(OC)c(OC)c3)nc3ccccc23)c1	83.5%
COc1ccc2c(c1OC)C(=O)N1c3ccccc3C(=O)N(Cc3cccc(Cl)c3Cl)C21 (stereo not drawn)	56.3% and -4.31%
